This passage reports growth results from PubChem BioAssay (NCI).

Some test systems named below: HCT-15 colon; HT29 colon; SNB-75 CNS; SNB-19 CNS; U251 CNS; PC-3 prostate; SK-MEL-5 melanoma; UACC-62 melanoma; LOX IMVI melanoma; SK-MEL-28 melanoma.
Assay in all cases: NCI-60 one-dose screen, 48 h (100 = growth as untreated, 0 = no growth, -100 = all killed)
What all share (conditions): 10 µM unless noted

The structures appear in SMILES notation. About 83,000 compounds went through this panel and 20% of them were active in at least one assay; those are over-represented in the sample as a whole.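 Testing used 96-well plates and a 48-hour single-concentration exposure. Example: -40 means 40% of the starting cells died.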 A number with no mark means an inactive call. The source made the active and inactive calls. The calls were made as follows: active = growth percent below 10; inactive = the rest.

For the compound `CCN(C(=O)CN1CCN(c2cc3c(cc2F)c(=O)c(C(=O)O)cn3CC)CC1)c1nc(-c2ccccc2)cs1`, the growth was 12.3% with HCT-15 colon; 0.981% (active) in the assay with HT29 colon; -5.25% (active) with SNB-75 CNS; 6.46% (active) in the assay on SNB-19 CNS; 6.31% (active) in the assay on U251 CNS; 2.39% (active) in the assay on PC-3 prostate. Besides, the growth with SK-MEL-5 melanoma was -55.6% (active); with UACC-62 melanoma it was -5% (active); with LOX IMVI melanoma it was -35% (active); in the assay on SK-MEL-28 melanoma it was 41.9%.
For `CCC(c1ccc(O)cc1)C(CC)c1ccc(O)c(F)c1` (stereo not given), the growth in the assay on HCT-15 colon was 78.2%; with HT29 colon it was 102%; in the assay on SNB-75 CNS, 78.7%; in the assay with SNB-19 CNS, 125%; in the assay with U251 CNS it was 89.8%; in the assay with PC-3 prostate it was 72.1%. In addition, the growth in the assay with SK-MEL-5 melanoma was 66.4%; in the assay with UACC-62 melanoma, 59.4%; in the assay on LOX IMVI melanoma, 87.2%; with SK-MEL-28 melanoma, 78.9%.
Take `CN1CCOCCOCCOc2ccccc2NC(=O)c2nc(cnc2N)-c2ccc(cc2)S1(=O)=O`: the growth with HCT-15 colon was 1.6% (active); in the assay on HT29 colon it was 9.23% (active); with SNB-75 CNS, 52.1%; in the assay with SNB-19 CNS, 82.5%; with U251 CNS, 54.6%; with PC-3 prostate it was 53.5%. Also, the growth in the assay with SK-MEL-5 melanoma was 60.5%; in the assay on UACC-62 melanoma it was 54.3%; in the assay with LOX IMVI melanoma, 30.1%; in the assay with SK-MEL-28 melanoma it was 58.6%.
In the case of `O=C1c2ccccc2-c2nccc3cc(Cl)nc1c23`, the growth in the assay on HCT-15 colon is 17.6%; with HT29 colon, 14.3%; with SNB-75 CNS it was 65.1%; in the assay with SNB-19 CNS, 105%; in the assay on U251 CNS, 32.8%; in the assay on PC-3 prostate, 8.78% (active). Further, the growth in the assay with SK-MEL-5 melanoma is -89% (active); with UACC-62 melanoma it was 27.7%; with LOX IMVI melanoma, -22.5% (active); in the assay on SK-MEL-28 melanoma it was 55.8%.
As for `Cn1c(=O)c2[nH]c(C(O)C(O)C(O)C(O)CO)nc2n(C)c1=O` (stereo not given), the growth in the assay on HCT-15 colon was 106%; in the assay on HT29 colon, 99.6%; in the assay on SNB-75 CNS, 92.6%; in the assay on SNB-19 CNS, 97.3%; in the assay on U251 CNS it was 100%; in the assay with PC-3 prostate, 93.2%. Besides, the growth with SK-MEL-5 melanoma is 104%; in the assay on UACC-62 melanoma, 99.7%; in the assay with LOX IMVI melanoma, 102%; with SK-MEL-28 melanoma, 100%.
Regarding `O=C(NCc1cccc(C(F)(F)F)c1)[C@H](CCC(=O)N1CCN(C2CCCCC2)CC1)N1C(=O)[C@@H](N2C(=O)OC[C@@H]2c2ccccc2)[C@H]1/C(Cl)=C/c1ccccc1`, the growth is 31.8% in the assay on HCT-15 colon; 2.23% (active) with HT29 colon; 58.5% in the assay on SNB-75 CNS; 39.4% in the assay on SNB-19 CNS; 28.1% with U251 CNS; 21.7% in the assay on PC-3 prostate. Besides, the growth is -59.5% (active) with SK-MEL-5 melanoma, 60.3% in the assay on UACC-62 melanoma, 19.9% in the assay with LOX IMVI melanoma and 18.6% in the assay with SK-MEL-28 melanoma.
Consider `CC1=C(NCCN2CCCC2)C(=O)c2c(OCc3ccc(F)c(Cl)c3)cccc2C1=O`, for which the growth in the assay with HCT-15 colon was 49.1%; with HT29 colon it was 20.5%; in the assay with SNB-75 CNS, 69.9%; in the assay with SNB-19 CNS it was 93%; with U251 CNS, 57.8%; in the assay with PC-3 prostate, 60.3%. Also, the growth in the assay on SK-MEL-5 melanoma was 59%; in the assay with UACC-62 melanoma, 91.7%; in the assay with LOX IMVI melanoma, 12.9%; in the assay on SK-MEL-28 melanoma it was -53.4% (active).
For the compound `N#Cc1c2c(nc3n[nH]c(N)c13)CCCC2`, the growth with HCT-15 colon is 105%; in the assay on HT29 colon, 104%; in the assay with SNB-75 CNS, 85.6%; in the assay with SNB-19 CNS, 112%; in the assay with U251 CNS, 99.3%; with PC-3 prostate it was 109%. Further, the growth was 118% with SK-MEL-5 melanoma, 101% in the assay with UACC-62 melanoma, 102% with LOX IMVI melanoma and 122% in the assay with SK-MEL-28 melanoma.
In the case of `COc1ccc(/C(=C/c2ccc3ccccc3c2)c2nn[nH]n2)cc1OC`, the growth is 31.1% in the assay with HCT-15 colon; 5.54% (active) in the assay with HT29 colon; -7.45% (active) in the assay on SNB-75 CNS; 51.1% in the assay with SNB-19 CNS; 14.3% with U251 CNS; 18.6% in the assay with PC-3 prostate. The growth in the assay on SK-MEL-5 melanoma is 23.5%; in the assay with UACC-62 melanoma, 21.5%; in the assay with LOX IMVI melanoma, 37.6%; in the assay with SK-MEL-28 melanoma, 56.6%.
Turning to `COc1ccc(-c2c3c(nc4n[nH]c(-c5ccc(Cl)cc5)c24)-c2ccccc2C(=O)C3=O)cc1`, the growth in the assay on HCT-15 colon was 21.6%; in the assay with HT29 colon, -11.8% (active); in the assay on SNB-75 CNS, 54.3%; with SNB-19 CNS it was 44.3%; with U251 CNS, -40.2% (active); in the assay with PC-3 prostate it was 7.97% (active). The growth is 5.41% (active) in the assay with SK-MEL-5 melanoma, -33.7% (active) in the assay on UACC-62 melanoma, -50.9% (active) in the assay with LOX IMVI melanoma and 30.4% in the assay on SK-MEL-28 melanoma.
Consider `CCN(CC)C12CCCCC1(C)C(C#N)(C#N)C(C#N)=C(N)O2` (stereo not given), for which the growth in the assay on HCT-15 colon is 106%; in the assay with HT29 colon it was 101%; in the assay with SNB-75 CNS, 92.1%; in the assay with SNB-19 CNS, 106%; with U251 CNS it was 103%; in the assay on PC-3 prostate, 115%. Moreover, the growth with SK-MEL-5 melanoma was 116%; in the assay on UACC-62 melanoma it was 90.8%; in the assay on LOX IMVI melanoma, 98.9%; in the assay on SK-MEL-28 melanoma, 99.3%.
On to `O=C(CN1CCN(c2cc3c(cc2F)c(=O)c(C(=O)O)cn3C2CC2)CC1)Nc1nc(-c2ccc(Cl)cc2)cs1`, for which the growth with HCT-15 colon was 15.7%; with HT29 colon, 10.4%; in the assay with SNB-75 CNS, 32.6%; with SNB-19 CNS, 22.5%; in the assay with U251 CNS, 8.26% (active); in the assay on PC-3 prostate, 17.7%. Further, the growth in the assay on SK-MEL-5 melanoma was 10.4%; in the assay with UACC-62 melanoma, 20.1%; in the assay with LOX IMVI melanoma, -42.4% (active); with SK-MEL-28 melanoma it was 42.6%.
In the case of `COc1ccc(-c2cc(/C=C3\C(=O)Nc4ccc(Cl)cc43)[nH]n2)cc1`, the growth was 36.1% in the assay with HCT-15 colon; 11.5% in the assay on HT29 colon; 49.8% in the assay with SNB-75 CNS; 71.1% in the assay on SNB-19 CNS; 34.2% in the assay on U251 CNS; 67.1% in the assay on PC-3 prostate. Also, the growth was 37.9% with SK-MEL-5 melanoma, 40.6% with UACC-62 melanoma, 35.2% with LOX IMVI melanoma and 61.7% with SK-MEL-28 melanoma.
